Assay results: PubChem BioAssay (NCI)
Values joined by “and” are separate entries in the source; they are usually repeats but may differ in a detail not shown here. Equal entries are not always repeated. This is part of a sample that, as a whole, favours compounds with a hit. Of some 83,000 tested, about 20% had one in any assay.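 Method: cells in 96-well plates; compound added at one concentration; 48 h incubation; percent growth measured; values under 10 scored active.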 Active and inactive are the calls of the source.

Test system: A498 renal
Assay: NCI-60 one-dose screen, 48 h (100 = growth as untreated, 0 = no growth, -100 = all killed)
Details: 10 µM unless noted

Structure (SMILES) | growth
OCCN1CCCCCCC1 | 100% (inactive)
O=[N+]([O-])c1cccc(SSc2cccc([N+](=O)[O-])c2)c1 | 119% (inactive)
CCc1cc(C)cc(O)c1 | 102% (inactive)
COc1ccc(Nc2ccc3ccccc3c2)cc1 | 52.8% (inactive)
O=C(CO)C(O)C(O)C(O)C(O)CO (configuration not stated) | 97.5% (inactive) and 100% (inactive)
c1ccc(CNCCNCc2ccccc2)cc1 | 96.5% (inactive)
Cc1cc2ccccc2cn1 | 100% (inactive) and 197% (inactive)
CCCCCCCCCCNC(=O)CI | 111% (inactive)
O=C(O)CCCl | 99.1% (inactive)
O=c1n(CC2CO2)c(=O)n(CC2CO2)c(=O)n1CC1CO1 (configuration not stated) | 88.4% (inactive)
Cl | 88.1% (inactive)
O=c1[nH]cnc2c1ncn2C1OC(CO)C(O)C1O (configuration not stated) | 116% (inactive) and 129% (inactive) and 113% (inactive)
COc1cc(C(O)C2C(=O)OCC2C2(c3ccc4c(c3)OCO4)SCCCS2)cc(OC)c1OC (configuration not stated) | 84.4% (inactive)
CC(=O)NCC(=O)c1ccc([N+](=O)[O-])cc1 | 81.2% (inactive)
CC(C)NCC(O)c1ccc(O)c(O)c1 (configuration not stated) | 95.8% (inactive) and 119% (inactive) and 78.3% (inactive)
CN1CNC(=O)NC1 | 100% (inactive) and 72.4% (inactive)

Structure (SMILES) | growth
Cc1ccc(S(=O)(=O)c2ccccc2)cc1 | 28% (inactive)
O=C(O)/C=C\C(=O)Nc1cccc2ccccc12 | 96.3% (inactive) and 115% (inactive)
N#CC(C#N)N=Nc1cc(Cl)ccc1Cl | 110% (inactive)
Brc1ccc(SSc2ccc(Br)cc2)cc1 | 71.2% (inactive)
c1ccc(-c2nc3ccccc3s2)cc1 | 100% (inactive)
COc1ccc(C(=O)CC(c2ccccc2)C(C#N)c2ccccc2)cc1 (configuration not stated) | 86.5% (inactive)
CCCCCCCCCCCCCCCc1ccc(N)c(OC2OC(CO)C(O)C(O)C2O)c1 (configuration not stated) | 79.2% (inactive)
CC(=O)OC(C)C(=O)NCC(C)O (configuration not stated) | 98.2% (inactive)
OC1COC(OCc2ccccc2)C(O)C1O (configuration not stated) | 92.9% (inactive)
NC(=O)NCCCC(N)C(=O)O (configuration not stated) | 113% (inactive)
ClCCOCCOc1ccc(C2CCCCC2)cc1 | 73.1% (inactive)
Fc1ccc([I+]c2ccc(F)cc2)cc1 | 78.3% (inactive)
CC(C)C(C)(C)c1ccc(O)cc1 | 102% (inactive)
Cn1cnc([N+](=O)[O-])c1Sc1ncn[nH]1 | 117% (inactive)
O=C(Cc1ccccc1)c1ccc(O)c(Cl)c1 | 105% (inactive)
CC1CCC2(OC1)OC1CC3C4CC=C5CC(O)CCC5(C)C4CCC3(C)C1C2C (configuration not stated) | 110% (inactive)

Test system: CCRF-CEM leukemia
Assay: as above
Details: 10 µM

Structure (SMILES) | growth
O=C(CO)C(O)C(O)C(O)C(O)CO (configuration not stated) | 103% (inactive) and 105% (inactive)
Nc1ncnc2c1ncn2C1OC(COP(=O)(O)O)C(O)C1O (configuration not stated) | 105% (inactive)
c1ccc(CNCCNCc2ccccc2)cc1 | 92.6% (inactive)
N#CC(C#N)N=Nc1cc(Cl)ccc1Cl | 94.7% (inactive)
CCOC(=O)c1c(C)cc(=O)oc1C | 100% (inactive)
CC(=O)OC(C)C(=O)NCC(C)O (configuration not stated) | 98.9% (inactive)
ClCCOCCOc1ccc(C2CCCCC2)cc1 | 107% (inactive)
Fc1ccc([I+]c2ccc(F)cc2)cc1 | 48.2% (inactive)

Test system: MOLT-4 leukemia
Assay: as above
Details: 10 µM unless noted

Structure (SMILES) | growth
OCCN1CCCCCCC1 | 106% (inactive)
O=[N+]([O-])c1cccc(SSc2cccc([N+](=O)[O-])c2)c1 | 82.1% (inactive)
CCc1cc(C)cc(O)c1 | 98.1% (inactive)
COc1ccc(Nc2ccc3ccccc3c2)cc1 | 71.5% (inactive)
O=C(CO)C(O)C(O)C(O)C(O)CO (configuration not stated) | 106% (inactive) and 95.8% (inactive)
Nc1ncnc2c1ncn2C1OC(COP(=O)(O)O)C(O)C1O (configuration not stated) | 109% (inactive)
c1ccc(CNCCNCc2ccccc2)cc1 | 105% (inactive)
Cc1cc2ccccc2cn1 | 112% (inactive) and 88.7% (inactive)
CCCCCCCCCCNC(=O)CI | -28.9% (active)
O=C1OC(c2ccccc2)=N/C1=C\c1ccccc1 | 105% (inactive)
Cc1cc(-c2cc(C)c(O)c(C)c2)cc(C)c1O | 74.9% (inactive)
O=C(O)CCCl | 109% (inactive)
O=c1n(CC2CO2)c(=O)n(CC2CO2)c(=O)n1CC1CO1 (configuration not stated) | 19.2% (inactive)
Cl | 88.5% (inactive)
O=c1[nH]cnc2c1ncn2C1OC(CO)C(O)C1O (configuration not stated) | 93% (inactive) and 76% (inactive) and 105% (inactive)
COc1cc(C(O)C2C(=O)OCC2C2(c3ccc4c(c3)OCO4)SCCCS2)cc(OC)c1OC (configuration not stated) | 94% (inactive)
CC(=O)NCC(=O)c1ccc([N+](=O)[O-])cc1 | 98.4% (inactive)
CC(C)NCC(O)c1ccc(O)c(O)c1 (configuration not stated) | 98.5% (inactive) and 95.2% (inactive) and 98.8% (inactive)
CN1CNC(=O)NC1 | 99.9% (inactive) and 85.2% (inactive)

Structure (SMILES) | growth
Cc1ccc(S(=O)(=O)c2ccccc2)cc1 | 32.5% (inactive)
O=C(O)/C=C\C(=O)Nc1cccc2ccccc12 | 77.2% (inactive) and 84.1% (inactive)
N#CC(C#N)N=Nc1cc(Cl)ccc1Cl | 92.4% (inactive)
Brc1ccc(SSc2ccc(Br)cc2)cc1 | 4.43% (active)
c1ccc(-c2nc3ccccc3s2)cc1 | 103% (inactive)
COc1ccc(N/C=C/C2=[N+](C)c3ccccc3C2(C)C)c(OC)c1 | 104% (inactive)
COc1ccc(C(=O)CC(c2ccccc2)C(C#N)c2ccccc2)cc1 (configuration not stated) | 76.4% (inactive)
CCOC(=O)c1c(C)cc(=O)oc1C | 101% (inactive)
CCCCCCCCCCCCCCCc1ccc(N)c(OC2OC(CO)C(O)C(O)C2O)c1 (configuration not stated) | 60.8% (inactive)
CC(=O)OC(C)C(=O)NCC(C)O (configuration not stated) | 98.1% (inactive)
OC1COC(OCc2ccccc2)C(O)C1O (configuration not stated) | 98.9% (inactive)
NC(=O)NCCCC(N)C(=O)O (configuration not stated) | 88.7% (inactive)
ClCCOCCOc1ccc(C2CCCCC2)cc1 | 120% (inactive)
Fc1ccc([I+]c2ccc(F)cc2)cc1 | 54.8% (inactive)
CC(C)C(C)(C)c1ccc(O)cc1 | 106% (inactive)
Cn1cnc([N+](=O)[O-])c1Sc1ncn[nH]1 | 121% (inactive)
O=C(Cc1ccccc1)c1ccc(O)c(Cl)c1 | 22.6% (inactive)
CC1CCC2(OC1)OC1CC3C4CC=C5CC(O)CCC5(C)C4CCC3(C)C1C2C (configuration not stated) | 102% (inactive)
